Laboratory results: the supplement of paper PMC10849652
About 7,900 targets were measured; listed, in parts, are those with a hit and a random draw of the rest. About 0.6% of all pairs of compound and target were hits.

Legend:
Experiment in all cases: log2 fold change, soluble protein after heating vs DMSO (PISA); higher = thermal stabilisation; K562 cells, 10 uM, 30 min; active = over 0.2 and 3.5 SD of the protein, either way, in both replicates (recomputed)
saracatinib = compound: CN1CCN(CCOc2cc(OC3CCOCC3)c3c(Nc4c(Cl)ccc5c4OCO5)ncnc3c2)CC1 [saracatinib]
Outline: (§1)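 Soluble protein was quantified by TMTpro 16plex LC-MS/MS after channel sums were equalised. It was obtained as the supernatant after 21,000xg for 90 min from pooled aliquots of K562 cells (2×10^6 cells/mL, 10 μM compound, 30 min) heated for 3 min across 48°C-58°C and extracted in PBS with 0.5% NP-40 at 4°C. Thermal stability values are relative to control samples and come from duplicates. They are given as log2 fold changes.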

sotrastaurin = compound: CN1CCN(c2nc(C3=C(c4c[nH]c5ccccc45)C(=O)NC3=O)c3ccccc3n2)CC1 [sotrastaurin]
Outline: as §1

alvocidib = compound: CN1CC[C@H](c2c(O)cc(O)c3c(=O)cc(-c4ccccc4Cl)oc23)[C@H](O)C1 [alvocidib]
Outline: as §1

Tubastatin A = compound: CN1CCc2c(c3ccccc3n2Cc2ccc(C(=O)NO)cc2)C1 [Tubastatin A]
Outline: as §1

[1] = compound: CNC(=O)C1=CC=CC=C1NC2=NC(=NC=C2Cl)NC3=C(C=C(C=C3)N4CCOCC4)OC
Outline: as §1

defactinib = compound: CNC(=O)c1ccc(Nc2ncc(C(F)(F)F)c(NCc3nccnc3N(C)S(C)(=O)=O)n2)cc1 [defactinib]
Outline: as §1

rucaparib = compound: CNCc1ccc(-c2[nH]c3cc(F)cc4c3c2CCNC4=O)cc1 [rucaparib]
Outline: as §1

[2] = compound: CNc1nc(-c2ccc3c(N)n[nH]c3c2)cc(N2C[C@@H](C(=O)NC3CCCCC3)CC[C@H]2C)n1
Outline: as §1

encorafenib = compound: COC(=O)N[C@@H](C)CNc1nccc(-c2cn(C(C)C)nc2-c2cc(Cl)cc(NS(C)(=O)=O)c2F)n1 [encorafenib]
Outline: as §1

[3] = compound: COC(=O)[C@H](CCSC)NC(=O)C1=C(C=C(C=C1)NC[C@H](CS)N)C2=CC=CC=C2
Outline: as §1

[4] = compound: COC1=CC=C(C=C1)CN2C=CC3=C2C=C(C=C3)C(=O)NO
Outline: as §1

filanesib = compound: CON(C)C(=O)N1N=C(c2cc(F)ccc2F)S[C@@]1(CCCN)c1ccccc1 [filanesib]
Outline: as §1

zotarolimus = compound: CO[C@H]1C[C@@H]2CC[C@@H](C)[C@@](O)(O2)C(=O)C(=O)N2CCCC[C@H]2C(=O)O[C@H]([C@H](C)C[C@@H]2CC[C@H](n3cnnn3)[C@H](OC)C2)CC(=O)[C@H](C)/C=C(\C)[C@@H](O)[C@@H](OC)C(=O)[C@H](C)C[C@H](C)/C=C/C=C/C=C/1C [zotarolimus]
Outline: as §1

idasanutlin = compound: COc1cc(C(=O)O)ccc1NC(=O)[C@@H]1N[C@@H](CC(C)(C)C)[C@](C#N)(c2ccc(Cl)cc2F)[C@H]1c1cccc(Cl)c1F [idasanutlin]
Outline: as §1

alisertib = compound: COc1cc(Nc2ncc3c(n2)-c2ccc(Cl)cc2C(c2c(F)cccc2OC)=NC3)ccc1C(=O)O [alisertib]
Outline: as §1

[5] = compound: COc1cc2nc(-c3cc(F)ccc3O)nc(N[C@@H]3CNC[C@H]3C(C)(C)O)c2cc1OC
Outline: as §1

gefitinib = compound: COc1cc2ncnc(Nc3ccc(F)c(Cl)c3)c2cc1OCCCN1CCOCC1 [gefitinib]
Outline: as §1

[6] = compound: COc1cccc2cc(-c3nc([C@H]4CC[C@H](C(=O)O)CC4)n4ncnc(N)c34)[nH]c12
Outline: as §1

lapatinib = compound: CS(=O)(=O)CCNCc1ccc(-c2ccc3ncnc(Nc4ccc(OCc5cccc(F)c5)c(Cl)c4)c3c2)o1 [lapatinib]
Outline: as §1

pictilisib = compound: CS(=O)(=O)N1CCN(Cc2cc3nc(-c4cccc5[nH]ncc45)nc(N4CCOCC4)c3s2)CC1 [pictilisib]
Outline: as §1

Measured: log2 fold change

PSME4 (UniProt Q14997)
Chain of UniProt Q14997 (Q14997 whole entry, looked up): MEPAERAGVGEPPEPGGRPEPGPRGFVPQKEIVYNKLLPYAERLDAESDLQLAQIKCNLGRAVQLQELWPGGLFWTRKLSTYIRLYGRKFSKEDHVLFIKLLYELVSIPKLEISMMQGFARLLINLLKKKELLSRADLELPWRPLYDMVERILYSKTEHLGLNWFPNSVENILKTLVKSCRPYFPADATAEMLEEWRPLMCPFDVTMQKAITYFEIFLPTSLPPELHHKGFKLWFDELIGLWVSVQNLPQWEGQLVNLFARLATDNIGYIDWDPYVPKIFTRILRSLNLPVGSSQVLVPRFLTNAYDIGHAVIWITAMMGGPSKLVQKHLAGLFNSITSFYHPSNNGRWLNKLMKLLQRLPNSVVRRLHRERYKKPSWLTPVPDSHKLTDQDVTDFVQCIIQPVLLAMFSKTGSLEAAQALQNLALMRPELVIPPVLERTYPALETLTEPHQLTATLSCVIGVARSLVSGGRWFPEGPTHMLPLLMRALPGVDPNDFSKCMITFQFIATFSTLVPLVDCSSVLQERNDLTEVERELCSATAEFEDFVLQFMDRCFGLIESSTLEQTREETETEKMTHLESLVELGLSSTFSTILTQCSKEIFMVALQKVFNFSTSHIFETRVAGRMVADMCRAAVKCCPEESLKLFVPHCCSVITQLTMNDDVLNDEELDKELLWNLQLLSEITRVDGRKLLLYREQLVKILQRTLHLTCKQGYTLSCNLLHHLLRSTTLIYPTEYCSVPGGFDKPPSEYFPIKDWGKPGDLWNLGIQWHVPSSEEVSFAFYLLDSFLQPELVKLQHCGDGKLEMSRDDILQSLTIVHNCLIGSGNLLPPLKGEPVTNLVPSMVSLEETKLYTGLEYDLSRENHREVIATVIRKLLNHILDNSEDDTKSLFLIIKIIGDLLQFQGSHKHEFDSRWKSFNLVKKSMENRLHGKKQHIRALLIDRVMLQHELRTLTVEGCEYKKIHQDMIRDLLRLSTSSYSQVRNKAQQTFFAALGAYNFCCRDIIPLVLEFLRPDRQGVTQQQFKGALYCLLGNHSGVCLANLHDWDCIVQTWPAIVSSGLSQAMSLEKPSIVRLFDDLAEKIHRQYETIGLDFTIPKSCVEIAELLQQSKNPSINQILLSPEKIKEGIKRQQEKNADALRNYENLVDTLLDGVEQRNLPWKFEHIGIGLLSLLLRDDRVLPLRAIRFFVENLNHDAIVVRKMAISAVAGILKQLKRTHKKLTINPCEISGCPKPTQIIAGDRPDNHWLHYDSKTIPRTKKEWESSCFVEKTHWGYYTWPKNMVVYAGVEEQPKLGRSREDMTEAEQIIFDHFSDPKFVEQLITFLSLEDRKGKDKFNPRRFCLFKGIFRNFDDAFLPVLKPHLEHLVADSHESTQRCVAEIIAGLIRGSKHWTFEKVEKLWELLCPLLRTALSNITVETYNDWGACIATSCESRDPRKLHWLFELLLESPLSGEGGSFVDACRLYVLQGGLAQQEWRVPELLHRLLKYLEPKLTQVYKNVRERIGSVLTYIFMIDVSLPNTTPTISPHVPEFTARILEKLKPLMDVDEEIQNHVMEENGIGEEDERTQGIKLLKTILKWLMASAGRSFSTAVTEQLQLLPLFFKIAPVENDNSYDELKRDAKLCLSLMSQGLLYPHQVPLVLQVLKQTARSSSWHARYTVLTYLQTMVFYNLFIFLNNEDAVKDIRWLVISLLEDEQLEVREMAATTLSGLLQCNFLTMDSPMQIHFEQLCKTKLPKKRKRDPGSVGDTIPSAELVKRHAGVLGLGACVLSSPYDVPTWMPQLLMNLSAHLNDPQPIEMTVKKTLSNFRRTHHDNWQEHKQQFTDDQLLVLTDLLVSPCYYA
inactive: saracatinib -0.006 | sotrastaurin -0.035 | alvocidib -0.051 | Tubastatin A 0.025 | [1] -0.027 | defactinib 0.037 | rucaparib -0.023 | [2] 0.067 | encorafenib 0.066 | [3] -0.029 | [4] -0.023 | filanesib -0.091 | zotarolimus 0.005 | idasanutlin -0.123 | alisertib -0.045 | [5] -0.03 | gefitinib -0.071 | [6] 0.037 | lapatinib 0.044 | pictilisib -0.045

PRPF4B (UniProt Q13523)
inactive: saracatinib -0.064 | sotrastaurin -0.047 | alvocidib -0.052 | Tubastatin A 0.085 | [1] -0.209 | defactinib -0.32 | rucaparib 0.022 | [2] -0.146 | encorafenib 0.02 | [3] 0.046 | [4] -0.024 | filanesib 0.253 | zotarolimus 0.187 | idasanutlin 0.164 | alisertib -0.047 | [5] -0.1 | gefitinib -0.023 | [6] 0.003 | lapatinib 0.19 | pictilisib 0.097

PCYT1B (UniProt Q9Y5K3)
inactive: saracatinib 0.133 | sotrastaurin -0.13 | alvocidib -0.236 | Tubastatin A -0.028 | [1] -0.028 | defactinib -0.162 | rucaparib -0.139 | [2] -0.036 | encorafenib 0.04 | [3] -0.029 | [4] 0.005 | filanesib 0.026 | zotarolimus 0 | idasanutlin -0.029 | alisertib -0.156 | [5] 0.131 | gefitinib -0.051 | [6] 0.018 | lapatinib -0.019 | pictilisib -0.12

PDE6D (UniProt O43924)
Chain of UniProt O43924 (O43924 whole entry, looked up): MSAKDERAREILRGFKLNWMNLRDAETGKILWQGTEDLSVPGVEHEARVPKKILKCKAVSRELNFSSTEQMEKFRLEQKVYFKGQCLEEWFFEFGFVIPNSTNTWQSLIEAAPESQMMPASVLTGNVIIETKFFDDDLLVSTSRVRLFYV
inactive: saracatinib -0.074 | sotrastaurin 0.035 | alvocidib -0.051 | Tubastatin A 0.029 | [1] -0.102 | defactinib -0.043 | [2] 0.119 | [3] 0.068 | [4] -0.036 | filanesib 0.101 | zotarolimus -0.179 | idasanutlin -0.092 | alisertib -0.031 | gefitinib 0.076 | [6] 0.002 | pictilisib 0.078

PELO (UniProt Q9BRX2)
Chain of UniProt Q9BRX2 (Q9BRX2 whole entry, looked up): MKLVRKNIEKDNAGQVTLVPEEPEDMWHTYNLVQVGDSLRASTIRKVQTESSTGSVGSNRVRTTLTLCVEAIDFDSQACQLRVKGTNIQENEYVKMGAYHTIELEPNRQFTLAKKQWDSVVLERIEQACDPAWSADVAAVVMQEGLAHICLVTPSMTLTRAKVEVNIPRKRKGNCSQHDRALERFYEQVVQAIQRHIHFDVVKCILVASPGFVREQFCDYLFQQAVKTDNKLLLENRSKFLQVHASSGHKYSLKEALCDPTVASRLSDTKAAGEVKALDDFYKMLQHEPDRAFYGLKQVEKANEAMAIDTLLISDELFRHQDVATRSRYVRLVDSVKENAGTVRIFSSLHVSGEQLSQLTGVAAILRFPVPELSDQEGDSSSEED
inactive: saracatinib -0.079 | sotrastaurin -0.218 | alvocidib -0.066 | Tubastatin A 0.121 | [1] -0.122 | defactinib -0.058 | rucaparib 0.299 | [2] 0.148 | encorafenib 0.137 | [3] 0.061 | [4] 0.001 | filanesib 0.128 | zotarolimus 0.158 | idasanutlin -0.024 | alisertib 0.489 | [5] 0.053 | gefitinib 0.009 | [6] 0.001 | lapatinib -0.06 | pictilisib -0.111

PKM (UniProt P14618)
inactive: saracatinib 0.012 | sotrastaurin 0.024 | alvocidib 0 | Tubastatin A -0.004 | [1] -0.028 | defactinib -0.01 | rucaparib -0.052 | [2] -0.007 | encorafenib -0.01 | [3] 0.011 | [4] 0 | filanesib -0.048 | zotarolimus -0.004 | idasanutlin -0.04 | alisertib -0.073 | [5] 0.012 | gefitinib -0.002 | [6] 0.054 | lapatinib -0.033 | pictilisib 0.026

PNN (UniProt Q9H307)
inactive: saracatinib -0.037 | sotrastaurin -0.044 | alvocidib -0.12 | [1] -0.067 | rucaparib 0.303 | [2] -0.071 | encorafenib -0.174 | [4] -0.004 | filanesib 0.083 | zotarolimus -0.047 | idasanutlin 0.125 | alisertib -0.017 | [5] -0.14 | gefitinib 0.031 | [6] 0.056 | lapatinib -0.037 | pictilisib -0.015

PIK3CD (UniProt O00329)
inactive: saracatinib -0.124 | sotrastaurin -0.106 | alvocidib 0.055 | Tubastatin A 0.003 | [1] 0.08 | defactinib -0.218 | rucaparib 0.182 | [2] 0.089 | encorafenib -0.019 | [3] -0.062 | [4] -0.016 | filanesib 0.029 | zotarolimus -0.098 | idasanutlin 0.105 | [5] 0.02 | lapatinib -0.018

PMVK (UniProt Q15126)
Chain of UniProt Q15126 (Q15126 whole entry, looked up): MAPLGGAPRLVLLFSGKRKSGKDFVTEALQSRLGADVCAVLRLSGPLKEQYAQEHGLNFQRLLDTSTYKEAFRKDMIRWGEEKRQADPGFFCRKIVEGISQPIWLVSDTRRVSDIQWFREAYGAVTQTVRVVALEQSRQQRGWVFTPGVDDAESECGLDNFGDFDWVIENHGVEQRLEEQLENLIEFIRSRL
inactive: saracatinib -0.021 | sotrastaurin -0.003 | alvocidib -0.032 | Tubastatin A 0.229 | [1] -0.051 | defactinib 0.02 | [2] -0.039 | [3] -0.368 | filanesib 0.198 | zotarolimus 0.083 | idasanutlin 0.064 | alisertib 0.047 | gefitinib -0.189 | [6] -0.144 | pictilisib 0.073

POGZ (UniProt Q7Z3K3)
inactive: saracatinib -0.134 | sotrastaurin -0.186 | alvocidib -0.065 | Tubastatin A -0.071 | [1] 0.056 | defactinib -0.162 | rucaparib 0.196 | [2] 0.136 | encorafenib -0.02 | [3] -0.043 | [4] -0.066 | filanesib -0.021 | zotarolimus 0.008 | idasanutlin 0.01 | [5] 0.095 | lapatinib -0.086 | pictilisib 0.082

POLB (UniProt P06746)
inactive: saracatinib -0.21 | sotrastaurin -0.16 | alvocidib 0.195 | Tubastatin A 0.138 | [1] 0.062 | rucaparib 0.095 | [2] 0.05 | encorafenib 0.031 | filanesib -0.155 | zotarolimus 0.215 | [5] 0.037 | gefitinib 0.199 | lapatinib -0.006 | pictilisib -0.022

PYGB (UniProt P11216)
inactive: saracatinib 0.012 | sotrastaurin -0.142 | alvocidib 0.153 | Tubastatin A -0.003 | defactinib -0.091 | rucaparib -0.004 | [2] -0.042 | encorafenib 0.024 | [3] -0.009 | [4] -0.024 | filanesib 0.035 | zotarolimus -0.023 | idasanutlin -0.013 | alisertib -0.019 | gefitinib -0.037 | [6] 0.028 | lapatinib -0.223 | pictilisib -0.164
active: [1] -0.391 | [5] 0.237

PRKAR1B (UniProt P31321)
inactive: saracatinib -0.137 | sotrastaurin -0.02 | alvocidib 0.128 | Tubastatin A 0.035 | [1] 0.247 | defactinib 0.117 | rucaparib 0.029 | [2] 0.047 | encorafenib 0.056 | [3] -0.067 | [4] 0.1 | filanesib 0.034 | zotarolimus 0.011 | idasanutlin -0.099 | alisertib 0.02 | [5] 0.027 | gefitinib 0.051 | [6] -0.162 | lapatinib 0.004 | pictilisib 0.199

PRKD2 isoform 3 (UniProt Q9BZL6)
Chain of UniProt Q9BZL6 (Q9BZL6 whole entry, looked up): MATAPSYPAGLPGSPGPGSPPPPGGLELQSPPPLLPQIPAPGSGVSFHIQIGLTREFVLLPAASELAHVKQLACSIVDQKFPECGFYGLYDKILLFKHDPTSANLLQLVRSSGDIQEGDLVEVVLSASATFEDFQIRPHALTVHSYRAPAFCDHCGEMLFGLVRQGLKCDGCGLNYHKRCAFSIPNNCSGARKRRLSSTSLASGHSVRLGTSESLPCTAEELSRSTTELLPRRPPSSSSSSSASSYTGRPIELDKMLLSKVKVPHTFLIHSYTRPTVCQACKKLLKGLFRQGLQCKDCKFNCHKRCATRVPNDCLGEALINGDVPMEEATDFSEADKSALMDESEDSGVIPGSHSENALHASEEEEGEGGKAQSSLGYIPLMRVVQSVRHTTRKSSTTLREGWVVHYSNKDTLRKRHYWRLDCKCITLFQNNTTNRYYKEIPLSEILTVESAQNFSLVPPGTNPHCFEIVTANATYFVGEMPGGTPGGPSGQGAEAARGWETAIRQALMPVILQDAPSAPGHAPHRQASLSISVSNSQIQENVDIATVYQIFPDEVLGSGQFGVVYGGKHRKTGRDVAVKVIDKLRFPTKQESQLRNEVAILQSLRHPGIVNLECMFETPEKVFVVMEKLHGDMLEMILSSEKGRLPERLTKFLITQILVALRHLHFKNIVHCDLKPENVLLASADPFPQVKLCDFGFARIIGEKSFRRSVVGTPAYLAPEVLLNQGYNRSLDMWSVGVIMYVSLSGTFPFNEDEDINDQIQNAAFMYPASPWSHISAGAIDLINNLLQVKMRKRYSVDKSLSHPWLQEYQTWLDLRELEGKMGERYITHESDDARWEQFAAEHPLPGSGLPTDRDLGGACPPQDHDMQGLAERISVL
inactive: saracatinib -0.031 | sotrastaurin -0.273 | alvocidib 0.034 | Tubastatin A 0 | [1] -0.242 | defactinib -0.004 | [2] -0.075 | [3] -0.024 | [4] -0.05 | filanesib -0.037 | zotarolimus -0.125 | idasanutlin 0.078 | alisertib -0.03 | [5] -0.042 | gefitinib -0.159 | [6] 0.033 | lapatinib -0.011 | pictilisib -0.17

PRKCG (UniProt P05129)
inactive: saracatinib 0.011 | sotrastaurin -0.373 | alvocidib -0.076 | Tubastatin A -0.025 | [1] 0.088 | defactinib -0.015 | rucaparib -0.021 | [2] -0.164 | encorafenib 0.19 | [3] -0.02 | [4] -0.071 | filanesib 0.019 | zotarolimus 0.118 | idasanutlin -0.011 | alisertib -0.01 | [5] 0.098 | gefitinib -0.025 | [6] -0.17 | lapatinib 0.055 | pictilisib 0.113

PDSS2 (UniProt Q86YH6)
inactive: saracatinib 0.159 | sotrastaurin 0.218 | alvocidib -0.053 | Tubastatin A -0.013 | [1] -0.019 | defactinib -0.076 | rucaparib 0.07 | [2] -0.025 | encorafenib -0.154 | [3] -0.042 | [4] 0.23 | filanesib 0.025 | zotarolimus 0.184 | idasanutlin 0.157 | [5] -0.286 | gefitinib 0.15 | lapatinib 0.162 | pictilisib -0.038

PPT2 isoform 3 (UniProt Q9UMR5)
Chain of UniProt Q9UMR5 (Q9UMR5 whole entry, looked up): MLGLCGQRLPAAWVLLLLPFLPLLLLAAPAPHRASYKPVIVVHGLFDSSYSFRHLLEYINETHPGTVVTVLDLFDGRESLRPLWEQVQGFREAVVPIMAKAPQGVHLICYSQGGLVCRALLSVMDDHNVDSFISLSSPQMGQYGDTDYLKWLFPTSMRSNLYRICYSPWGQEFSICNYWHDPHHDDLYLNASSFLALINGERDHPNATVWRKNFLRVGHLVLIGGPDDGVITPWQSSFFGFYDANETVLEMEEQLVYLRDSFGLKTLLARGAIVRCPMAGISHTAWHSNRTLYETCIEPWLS
inactive: saracatinib 0.042 | sotrastaurin 0.022 | alvocidib -0.04 | Tubastatin A 0.018 | [1] 0 | defactinib -0.023 | rucaparib 0.025 | [2] 0.038 | encorafenib -0.003 | [3] 0.029 | [4] 0.052 | filanesib 0.008 | zotarolimus -0.019 | idasanutlin -0.082 | alisertib -0.114 | [5] -0.029 | gefitinib -0.004 | [6] 0.093 | lapatinib 0.035 | pictilisib 0.024

RAB11FIP1 (UniProt Q6WKZ4)
Chain of UniProt Q6WKZ4 (Q6WKZ4 whole entry, looked up): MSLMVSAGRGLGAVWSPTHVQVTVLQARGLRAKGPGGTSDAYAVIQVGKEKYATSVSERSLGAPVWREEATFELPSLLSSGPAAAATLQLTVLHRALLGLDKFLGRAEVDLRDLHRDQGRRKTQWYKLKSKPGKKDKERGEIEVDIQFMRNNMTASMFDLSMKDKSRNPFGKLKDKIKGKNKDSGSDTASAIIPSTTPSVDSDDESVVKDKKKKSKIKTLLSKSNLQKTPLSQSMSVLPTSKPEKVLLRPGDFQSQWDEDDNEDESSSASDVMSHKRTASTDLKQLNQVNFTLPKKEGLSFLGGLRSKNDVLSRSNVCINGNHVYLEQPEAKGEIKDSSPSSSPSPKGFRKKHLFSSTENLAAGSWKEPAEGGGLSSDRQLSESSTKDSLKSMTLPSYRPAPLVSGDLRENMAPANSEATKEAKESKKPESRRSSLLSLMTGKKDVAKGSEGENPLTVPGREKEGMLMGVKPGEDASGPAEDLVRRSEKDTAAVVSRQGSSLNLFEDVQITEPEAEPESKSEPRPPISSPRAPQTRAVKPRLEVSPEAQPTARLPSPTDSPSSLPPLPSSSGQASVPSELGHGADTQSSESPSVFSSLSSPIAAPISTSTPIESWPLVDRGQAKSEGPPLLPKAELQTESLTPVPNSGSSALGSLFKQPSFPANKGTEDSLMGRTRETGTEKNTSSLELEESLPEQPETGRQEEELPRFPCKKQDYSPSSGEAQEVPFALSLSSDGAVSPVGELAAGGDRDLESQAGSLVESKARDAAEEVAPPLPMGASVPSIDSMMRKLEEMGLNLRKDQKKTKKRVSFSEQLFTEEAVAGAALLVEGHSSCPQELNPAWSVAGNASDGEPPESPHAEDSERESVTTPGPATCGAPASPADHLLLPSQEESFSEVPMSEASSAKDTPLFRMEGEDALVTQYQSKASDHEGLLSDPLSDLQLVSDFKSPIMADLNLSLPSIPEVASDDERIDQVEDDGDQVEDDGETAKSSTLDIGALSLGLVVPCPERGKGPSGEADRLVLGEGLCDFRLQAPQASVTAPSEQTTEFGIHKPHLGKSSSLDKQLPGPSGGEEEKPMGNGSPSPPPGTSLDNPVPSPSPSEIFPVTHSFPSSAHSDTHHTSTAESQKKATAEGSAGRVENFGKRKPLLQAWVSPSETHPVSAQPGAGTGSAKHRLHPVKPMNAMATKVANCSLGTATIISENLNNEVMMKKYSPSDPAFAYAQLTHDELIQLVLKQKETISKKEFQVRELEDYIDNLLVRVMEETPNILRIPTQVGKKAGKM
inactive: saracatinib 0.021 | sotrastaurin -0.094 | alvocidib -0.028 | Tubastatin A 0.005 | [1] 0.045 | defactinib -0.16 | rucaparib -0.012 | [2] -0.043 | encorafenib 0.052 | [3] -0.019 | [4] -0.024 | filanesib 0.004 | zotarolimus 0 | idasanutlin -0.015 | alisertib 0.368 | [5] -0.03 | gefitinib -0.009 | [6] 0.007 | lapatinib 0.01 | pictilisib -0.107
